This note sets out measurements from PubChem BioAssay (NCATS).

Molecules are shown by their SMILES. Values without a mark were called inactive. Results filed as inconclusive are left out. The source made the active and inactive calls. Calls follow the shape of the dose curve; as a rule, active = well fitted curve in the direction sought with a large enough effect; inconclusive = small, poorly fitted or top-dose-only effect, or another doubt; inactive = no such curve, though single readings can be large; an effect the other way counts as inactive or inconclusive.

Test [1] relates to Zika virus NS2B-NS3 protease (linked construct). The experiment in a line: Primary screen NINDS Rhodamine qHTS for Zika virus inhibitors (AID 1347160). Also: nearly all actives have a fitted effect of over 55% in size. Also: potency is read from the fitted curve at half-maximal effect. An outline of the steps:
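Aprotinin served as in-plate control. Conditions: 25 nM linked NS2B-NS3, pH 8.0 Tris buffer, titrated compounds, 15 min preincubation and 15 min reaction with 1.5 microM Rhod110 substrate at room temperature.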
On the technique in general: Quantitative high-throughput screening tests each substance at several concentrations.

A short description of test [2]: HPAF-II Cancer Cell Toxicity qHTS against the NCATS CANVASS Library (AID 1347346). Also: nearly all actives have a fitted effect of over 55% in size. Also: potency is read from the fitted curve at half-maximal effect. A digest of the protocol: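 First, HPAF-II cells are plated (1000 cells/well) and held 4 h at 37 degrees C. Next, compounds are pin-transferred as an 11-point series. After 72 h, CellTiter-Glo is added and luminescence measured.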
The nature of test [3]: OV-SAHO Cancer Cell Toxicity qHTS against the NCATS CANVASS Library (AID 1347348). Also: nearly all actives have a fitted effect of over 55% in size. Also: potency is read from the fitted curve at half-maximal effect. An outline of the steps: (§1)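 Following a 4 h pre-incubation of 1000 seeded cells, compounds were pinned in an 11-pnt dilution series and left for 72 h; viability then came from CellTiter-Glo.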
The nature of test [4]: U-118MG Cancer Cell Toxicity qHTS against the NCATS CANVASS Library (AID 1347351). Also: potency is read from the fitted curve at half-maximal effect. An outline of the steps: as §1
Test [5] in a line: HEK293 18hr Apoptosis Induction qHTS against the NCATS CANVASS Library (AID 1347357). An outline of the steps: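 HEK293 cells (500 per well, DMEM with 10% FBS) were treated with natural products, incubated 18 hours at 37 degrees C, then caspase-3/7 activity was read by Caspase-Glo luminescence after 15 min at room temperature.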
Test [6] is described as follows: HPAF-II 12hr Apoptosis Induction qHTS against the NCATS CANVASS Library (AID 1347358). An outline of the steps:
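Cells plated at 500 per well are dosed with compound and incubated 12 hours at 37 degrees C. Caspase-Glo 3/7 reagent is added and, after 15 min at room temperature, luminescence proportional to caspase activity is measured.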

Test [7] can be described thus: HEK293 24hr Apoptosis Induction qHTS against the NCATS CANVASS Library (AID 1347359). A digest of the protocol: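 Caspase-3/7 activation measured as luminescence from the DEVD-based Caspase-Glo reagent, 15 min at room temperature, following 24-hour compound treatment of HEK293 cells.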
Test [8] is described as follows: HPAF-II 18hr Apoptosis Induction qHTS against the NCATS CANVASS Library (AID 1347360). An outline of the steps: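 HPAF-II cells (500/well, DMEM + 10% FBS) were exposed to compounds for 18 hours at 37 degrees C. Caspase-3/7 activity was then read by Caspase-Glo 3/7 luminescence after 15 min at room temperature.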
Test [9] can be described thus: HEK293 12hr Apoptosis Induction qHTS against the NCATS CANVASS Library (AID 1347361). Also: potency is read from the fitted curve at half-maximal effect. An outline of the steps: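 Read-out: Caspase-Glo 3/7 luminescence (DEVD substrate), 15 min RT. Preceded by 12 h compound exposure of HEK293, 500 cells/well, 11-pt qHTS titration; doxorubicin titration as control.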
Test [10] concerns the target Luciferin 4-monooxygenase (Photinus pyralis) (UniProt P08659). The experiment in a line: Firefly luciferase counterscreen qHTS: Assay Interference Panel against the NCATS CANVASS Library (AID 1347363). Also: potency is read from the fitted curve at half-maximal effect. An outline of the steps:
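Luminescence inhibition readout: compounds (11-point qHTS) sat 15 min at room temperature with substrate mix (0.013 mM luciferin and ATP), then firefly luciferase was added and signal read 5 min later.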
Background: The purpose of a counterscreen is to sort out artefacts and off-target activity.

A short description of test [11]: MCF7 Cancer Cell Toxicity qHTS against the NCATS CANVASS Library (AID 1347369). Also: potency is read from the fitted curve at half-maximal effect. An outline of the steps: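 MCF7, 500 cells/well; cpds 11-pt qHTS; 72 hr, 37C/5% CO2; CellTiterGlo ATP luminescence.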
Test [12] in a line: J3T Cancer Cell Toxicity qHTS against the NCATS CANVASS Library (AID 1347371). Also: potency is read from the fitted curve at half-maximal effect. An outline of the steps:
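Luminescence from CellTiterGlo, reporting cellular ATP, serves as the viability measure after 72 hr compound treatment of J3T canine glioma cells seeded at 500 cells/well.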

For test [13], the target named is Nuclear receptor subfamily 1 group I member 3 (Homo sapiens) (UniProt Q14994). The experiment in a line: qHTS for Constitutive Androstane Receptor (CAR) Antagonist screened against the NCATS CANVASS Library (AID 1347372). Also: potency is read from the fitted curve at half-maximal effect. An outline of the steps: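 Antagonist mode: compound added alongside 50 nM CITCO to HepG2-hCAR-CYP2B6 reporter cells, 24hr at 37C. Viability by CellTiter-Fluor fluorescence, then CAR-driven luciferase by ONE-Glo luminescence.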

Test [14] can be described thus: 10-beta competent E. coli microbial cell viability qHTS against the NCATS CANVASS Library (AID 1347376). Also: series mostly up to about 46 µM. An outline of the steps: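 Bacterial suspension diluted to 0.2 OD was dosed with compounds, 11-point series, then held overnight at 37C. BacTiter-Glo reagent was added, and after 20 min at room temperature ATP-dependent luminescence was measured.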
Test [15] can be described thus: Inflammasome Signaling qHTS Counterscreen: IL-1-beta AlphaLISA counterscreen against the NCATS CANVASS Library (AID 1347381).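 Also: cell-free check with purified IL-1β in medium and no THP-1 cells; series mostly up to about 57 µM.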 An outline of the steps: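 Purified IL-1-beta (4 pg/well) + compound, 11-pt conc. series; acceptor beads 6 ug/mL + biotin-Ab 0.6 nM final, 1 h RT; SA-donor 24 ug/ml final, 30 min dark RT; read ex 680/em 615.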
Test [16] in a line: Cytotoxicity qHTS for assessment of Hepg2 cells membrane integrity screened against the NCATS CANVASS Library (AID 1347387). A digest of the protocol: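 Cells were seeded at 2000 per well and left overnight to attach. Compounds were pin-transferred to give 0.59 nM - 46 uM in an 11-point series and incubated 5 hr at 37C. CytoTox-ONE reagent was added and, after 10 min at room temperature, fluorescence (ex 560, em 590 nm) was read.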

Test [17] is described as follows: Vero-766 cells viability qHTS against the NCATS CANVASS Library: Counterscreen for Zika virus inhibition assay (AID 1347394). Also: nearly all actives have a fitted effect of over 60% in size. Also: potency is read from the fitted curve at half-maximal effect. An outline of the steps:
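Uninfected Vero 766 (African green monkey) cells, 1000/well, attached overnight, then exposed 72 h at 37C to compounds (11-point qHTS). Viability read by CellTiter-Glo luminescence; media-only wells served as 100% inhibition.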

Test [18] in a line: COV-362 Cancer Cell Toxicity qHTS against the NCATS CANVASS Library (AID 1347352). Also: potency is read from the fitted curve at half-maximal effect. An outline of the steps: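 First, 1000 cells go into each well and rest for 4 hours. Next, an 11-point dilution range is pinned in. Plates then incubate 72 hours before CellTiter-Glo addition and luminescence reading.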
Test [19] can be described thus: qHTS for ATAD5 Antagonist screened against the NCATS CANVASS Library (AID 1347370). Also: nearly all actives have a fitted effect of over 65% in size. Also: potency is read from the fitted curve at half-maximal effect. A digest of the protocol: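 Compounds (11-point) co-dosed with 10 µM 5-FUrd for 16 h at 37 °C onto HEK293T-ATAD5 luciferase reporter cells. Viability measured by CellTiter-Fluor fluorescence, then ATAD5 reporter signal by luminescence.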
Test [20] can be described thus: qHTS for Inflammasome Signaling Inhibitors: IL-1-beta AlphaLISA screen against the NCATS CANVASS Library (AID 1347379).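 Also: human THP-1 cells primed with LPS then triggered with ATP; secreted IL-1B measured as AlphaLISA emission at 615 nm.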 Also: potency is read from the fitted curve at half-maximal effect. An outline of the steps: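 Secreted IL-1B from human THP-1 cells quantified by AlphaLISA 16 hr after compound addition (final up to 57.5 uM). A 1 hr compound pretreatment preceded inflammasome activation with 250 ng/mL LPS plus 1.25 mM ATP (final).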

Sequence of Luciferin 4-monooxygenase (Photinus pyralis) (P08659 whole entry, looked up): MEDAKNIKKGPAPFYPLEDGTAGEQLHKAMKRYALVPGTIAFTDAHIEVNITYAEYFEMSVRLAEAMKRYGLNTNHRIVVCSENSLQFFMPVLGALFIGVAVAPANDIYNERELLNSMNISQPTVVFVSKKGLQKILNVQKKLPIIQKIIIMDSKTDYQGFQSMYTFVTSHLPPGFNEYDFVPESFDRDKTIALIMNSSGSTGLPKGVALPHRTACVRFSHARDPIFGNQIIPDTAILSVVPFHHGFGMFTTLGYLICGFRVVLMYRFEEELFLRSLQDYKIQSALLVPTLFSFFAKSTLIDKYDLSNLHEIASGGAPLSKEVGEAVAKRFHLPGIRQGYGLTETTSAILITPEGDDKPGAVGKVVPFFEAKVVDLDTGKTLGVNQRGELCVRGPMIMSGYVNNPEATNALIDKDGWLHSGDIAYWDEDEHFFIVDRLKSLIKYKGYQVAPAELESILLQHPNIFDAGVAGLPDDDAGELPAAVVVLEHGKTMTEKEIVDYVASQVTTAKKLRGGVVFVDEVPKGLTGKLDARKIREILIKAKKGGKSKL
Sequence of Nuclear receptor subfamily 1 group I member 3 (Homo sapiens) (Q14994 whole entry, looked up): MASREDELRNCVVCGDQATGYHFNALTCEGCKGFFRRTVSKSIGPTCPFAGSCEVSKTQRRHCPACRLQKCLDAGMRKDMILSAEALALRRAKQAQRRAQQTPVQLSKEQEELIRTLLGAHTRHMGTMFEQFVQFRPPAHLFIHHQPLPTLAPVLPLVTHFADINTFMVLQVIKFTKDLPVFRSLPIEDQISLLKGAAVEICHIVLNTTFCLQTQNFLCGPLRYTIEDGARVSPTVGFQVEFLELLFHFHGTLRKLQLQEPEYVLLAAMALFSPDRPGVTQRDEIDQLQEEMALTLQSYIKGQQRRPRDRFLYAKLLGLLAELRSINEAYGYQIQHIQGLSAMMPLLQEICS

Take `CN1CCc2cc3c(c4c2[C@H]1[C@@H](O)c1ccccc1-4)OCO3`: the Potency in [1] is 44 µM (active); in test [2] it was 13.3 µM (active); in test [11], 26.2 µM (active). For the same compound, the Potency entry in test [3], in test [4], in [5], in test [6], in test [7] and in test [8] was “inactive” in each case. Besides, the Potency entry in test [9], in [10], in test [12], in test [13] and in test [17] was “inactive” throughout. Also, the compound was classed as inactive in test [14], in test [15] and in test [16].

For `CS/C=C/C(N)=O`, the Potency entry in test [1], in test [2], in test [3], in test [4], in [18] and in [5] was “inactive” in each case. For the same compound, the Potency entry in [6], in test [7], in [8], in test [9], in [10] and in test [11] was “inactive” in each case. The Potency result in test [19], in test [12], in test [13], in test [20] and in [17] was “inactive” throughout. The compound was called inactive in test [14], in test [15] and in test [16].

In the case of `COc1ccc(/C=C2\COc3cc(O)ccc3C2=O)cc1`, the figures for the Potency in test [1] and in test [10] were 22 µM (active) and 0.485 µM (active), respectively. Moreover, the Potency result in test [2], in [3], in test [18], in test [5], in test [6] and in test [7] was “inactive” in each case. Also, the Potency entry in test [8], in test [9], in test [11], in [19], in [12] and in test [13] was “inactive” throughout. Further, the Potency entry in [17] is “inactive”. Besides, the compound was classed as inactive in test [14], in [15] and in [16].

As to `COC1C(O)C(OC(N)=O)C(Oc2ccc3c(O)c(NC(=O)c4ccc(O)c(CC=C(C)C)c4)c(=O)oc3c2C)OC1(C)C` (configuration not stated), the Potency in [1] was 44 µM (active). Besides, the Potency result in test [2], in test [3], in test [4], in [18], in test [5] and in [6] was “inactive” throughout. Moreover, the Potency entry in test [7], in test [8], in [9], in [10], in test [11] and in test [19] was “inactive” in each case. Moreover, the Potency result in test [12], in [13], in [20] and in [17] was “inactive” throughout. In addition, the compound was called inactive in test [15] and in test [16].

As to `CCC[C@@H](C)/C=C(\C)[C@H](O)[C@H](C)/C=C/CC[C@@H](O)[C@H](C)[C@H](O)[C@H](C)[C@H](O)[C@H](C)[C@H]1O[C@H]([C@H](C)C(=O)O)CC[C@@H]1C`, the Potency is 6.21 µM (active) in test [1]; 4.73 µM (active) in test [2]; 3.34 µM (active) in test [3]; 16.8 µM (active) in test [4]; 5.94 µM (active) in [18]; 16.5 µM (active) in test [11]. In addition, in [17], the Potency is 9.33 µM (active). For the same compound, the Potency entry in test [5], in [6], in [7], in test [8], in [9] and in [10] was “inactive” throughout. In addition, the Potency entry in test [12] was “inactive”. Moreover, the outcome in test [14] and in test [15] was inactive.

As to `C=C1C(=O)O[C@H]2[C@H]1CC/C(CO)=C\CC[C@@]1(C)O[C@@H]21`, the Potency result in [1], in test [6], in test [7], in [8], in test [10] and in test [17] was “inactive” in each case. For the same compound, the Potency in [2] is 16.8 µM (active); in [3], 23.6 µM (active); in [4] it was 18.8 µM (active); in [18], 13.3 µM (active); in [9], 23.5 µM (active); in test [19], 20.9 µM (active). Also, the figures for the Potency in test [12], in [13] and in test [20] were 18.7 µM (active), 20.9 µM (active) and 6.11 µM (active), respectively. Further, the outcome in test [14] and in test [15] was inactive.
